# Assay results from the supplement of paper PMC12297408.
# Counter-ions that a name gives are not always drawn. Out of some 1,300 compounds screened, about 40 (3%) showed activity. The list comes from a sample in which actives are over-represented; it also holds similar structures and randomly drawn compounds. Unmarked numbers belong to inactive results.
# Test system: Plasmodium falciparum NF54/iGP1_RE9H ulg8 stage V gametocytes
# Assay: gametocyte viability (luciferase signal relative to DMSO control) (% of DMSO control); higher = less gametocytocidal activity, active = 50 or less
# Settings: exposure time: 72 h
# In short: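 Compounds from 10 mM DMSO stocks were spotted at nanolitre scale into 96-well plates, and day-12 stage V NF54/iGP1_RE9Hulg8 gametocytes (~2.5% gametocytemia, 3% hematocrit; medium with 0.5% Albumax II) were added to reach 10 µM or 1 µM, one well per concentration. The plates were kept at 37 °C for 72 h. Luminescence was then read on an IVIS Lumina II after mixing 90 µl of culture with 10 µl D-luciferin (30 mg/ml). Viability values are relative to the plate's mean DMSO vehicle signal.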
SMILES,gametocyte viability (concentration: 1 µM),gametocyte viability (concentration: 10 µM)
Cc1cc(C(C)(C)CC(C)(C)C)ccc1OCCOCC[N+](C)(C)Cc1ccccc1 [Methyl benzethonium chloride],88.6,6.6 (active)
Nc1ccccc1S(N)(=O)=O [2-Aminobenzenesulfonamide],98,95.8
N=C(N)NC(=N)NCCc1ccccc1 [Phenformin hydrochloride],83.8,83.6
Cc1c(-c2ccccc2)oc2c(C(=O)OCCN3CCCCC3)cccc2c1=O [Flavoxate hydrochloride],92,87
CC(C)CN(C[C@@H](O)[C@H](Cc1ccccc1)NC(=O)O[C@H]1CO[C@H]2OCC[C@H]21)S(=O)(=O)c1ccc(N)cc1 [Darunavir],82.6,81.5
CC(C)NCC(O)c1ccc(NS(C)(=O)=O)cc1 (stereo unspecified) [Sotalol hydrochloride],83.1,92.1
COc1cccc2c1C(=O)c1c(O)c3c(c(O)c1C2=O)C[C@@](O)(C(=O)CO)C[C@@H]3O[C@H]1C[C@H](N)[C@H](O)[C@H](C)O1 [Doxorubicin hydrochloride],64.5,19 (active)
CC#C[C@]1(O)CC[C@H]2[C@@H]3CCC4=CC(=O)CCC4=C3[C@@H](c3ccc(N(C)C)cc3)C[C@@]21C [Mifepristone],83.1,83.2
C[N+]1(C)CCC(=C(c2ccccc2)c2ccccc2)CC1 [Diphemanil methylsulfate],87,83
CC1(C)O[C@@H]2C[C@H]3[C@@H]4C[C@H](F)C5=CC(=O)C=C[C@]5(C)[C@@]4(F)[C@@H](O)C[C@]3(C)[C@]2(C(=O)CO)O1 [Fluocinolone acetonide],83.3,83.3
COc1cc(C(=O)OCCCN2CCCN(CCCOC(=O)c3cc(OC)c(OC)c(OC)c3)CC2)cc(OC)c1OC [Dilazep dihydrochloride],85.4,94.7
Clc1ccc2nsnc2c1NC1=NCCN1 [Tizanidine HCl],93.4,98.4
CCN(CC)CCCC(C)Nc1c2ccc(Cl)cc2nc2ccc(OC)cc12 (stereo unspecified) [Quinacrine dihydrochloride dihydrate],113,44.5 (active)
CO[C@@]1(NC(=O)Cc2cccs2)C(=O)N2C(C(=O)O)=C(COC(N)=O)CS[C@@H]21 [Cefoxitin sodium salt],85.9,81.1
COc1cc2nc(N3CCN(C(=O)C4CCCO4)CC3)nc(N)c2cc1OC (stereo unspecified) [Terazosin hydrochloride],96.5,92.6
COc1ccc(CCN(C)CCCC(C#N)(c2ccc(OC)c(OC)c2)C(C)C)cc1OC (stereo unspecified) [Verapamil hydrochloride],91.8,99.3
Clc1ccc(C(Cn2ccnc2)OCc2c(Cl)cccc2Cl)c(Cl)c1 (stereo unspecified) [Isoconazole],91.2,90.9

SMILES,gametocyte viability (concentration: 1 µM),gametocyte viability (concentration: 10 µM)
CC(=O)N(O)CCCCCNC(=O)CCC(=O)N(O)CCCCCNC(=O)CCC(=O)N(O)CCCCCN [Deferoxamine mesylate],90.6,82.7
CN1CCN(CCCN2c3ccccc3Sc3ccc(C(F)(F)F)cc32)CC1 [Trifluoperazine dihydrochloride],82.8,46.8 (active)
CC(=O)c1ccc2c(c1)N(CCCN1CCC(CCO)CC1)c1ccccc1S2 [Piperacetazine],79.4,80.8
COc1cccc2c1C(=O)c1c(O)c3c(c(O)c1C2=O)C[C@@](O)(C(C)=O)C[C@@H]3O[C@H]1C[C@H](N)[C@H](O)[C@H](C)O1 [Daunorubicin hydrochloride],69.8,7.37 (active)
CCCCC(O)c1ccccc1 (stereo unspecified) [Fenipentol],82,82.9
Cc1c(F)c(N2CCNC(C)C2)cc2c1c(=O)c(C(=O)O)cn2C1CC1 (stereo unspecified) [Grepafloxacin],93.9,95.3
CC(N)CCCC(C)(C)O (stereo unspecified) [Heptaminol hydrochloride],82.3,84.6
Cc1cc(C2CCCCC2)n(O)c(=O)c1 [Ciclopirox ethanolamine],85.5,86.8
Clc1ccccc1CN1CCc2sccc2C1 [Ticlopidine hydrochloride],96,93.2
CCOC(=O)[C@H](CCc1ccccc1)N[C@@H](C)C(=O)N1CCC[C@H]1C(=O)O [Enalapril maleate],81.9,86.7
C[C@H]1O[C@H](O[C@H]2[C@H](O)[C@@H](O)[C@@H](O[C@@H]([C@H](O)[C@@H](O)C=O)[C@H](O)CO)O[C@@H]2CO)[C@H](O)[C@@H](O)[C@@H]1N[C@H]1C=C(CO)[C@@H](O)[C@H](O)[C@H]1O [Acarbose],80.6,83.5
CCCCC(CC)CNC(=N)NC(=N)NCCCCCCNC(=N)NC(=N)NCC(CC)CCCC (stereo unspecified) [Alexidine dihydrochloride],36.2 (active),0.515 (active)
COc1ccccc1N1CCN(CCCCNC(=O)c2ccc3ccccc3c2)CC1,82.8,73.7
OCCN1CCN(CC/C=C2/c3ccccc3Sc3ccc(Cl)cc32)CC1 [Zuclopenthixol hydrochloride],100,95.8
CCN1CCN(C(=O)N[C@@H](C(=O)N[C@@H]2C(=O)N3C(C(=O)O)=C(CSc4nnnn4C)CS[C@H]23)c2ccc(O)cc2)C(=O)C1=O [Cefoperazone dihydrate],79.3,83.8
CCN(CCCc1ccccc1)CCCc1ccccc1 [Alverine citrate salt],82.3,82
